According to PubChem BioAssay (NCATS):
Inconclusive results are not listed. Activity calls are given as the source filed them. Unless noted, the call rests on the fitted dose curve; in most records, active means well fitted curve in either direction with a large enough effect (not every such curve was filed as active); inconclusive means small, poorly fitted or top-dose-only effect, or another doubt; inactive means flat fitted curve, though single readings scatter.

Tests used:
[1] = target: Lysosomal acid glucosylceramidase (Homo sapiens) (UniProt P04062); test: Glucocerebrosidase-p2 (AID 348; in the data active means potency below about 10 µM; further: potency means the concentration at half of the fitted maximal effect); settings: purified GBA, blue fluorogenic substrate, 40 min
Procedure, shortened: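 Compounds titrated from 0.6 nM upwards against 0.2 nM enzyme in pH 5.9 citric acid/KH2PO4, taurocholate, tween-20; blue fluorogenic substrate 80 uM, 40 min room temperature, stopped and read Ex 365/Em 440 for AC50.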

[2] = AP1 Signaling Pathway (AID 357); settings: ME-180 AP-1-bla reporter, EGF-induced, beta-lactamase ratio, 5 h; at 7.69 µM (top of the series) unless noted;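 further: ME-180 reporter cells stimulated with EGF at its EC50 level; on the % scale 0 is the no-effect control and ±100 the full control effect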
Procedure, shortened: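 Cells are seeded overnight, exposed to compound titrations and an EC50 level of EGF for 5 hours at 37 °C, then loaded with CCF4 dye for 2.5 hours. Beta-lactamase activity under the AP-1 element is read as a blue/green ratio.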

[3] = NFAT Signaling Pathway (AID 444); settings: Jurkat NFAT-bla M1, carbachol, beta-lactamase ratio, 5 h; at 7.69 µM (top of the series) unless noted;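 further: carbachol stimulus at about its EC50 of 1 µM final; on the % scale 0 is the no-effect control and ±100 the full control effect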
Procedure, shortened: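 Jurkat cells with NFAT-driven β-lactamase reporter and co-expressed M1 receptor, stimulated with carbachol (final 1 uM, ~EC50), compound titration, 5 h at 37 °C. CCF4 loaded 1 h at RT; 460/530 nm ratio gave %activity and AC50.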

[4] = Stat Signaling Pathway (AID 446); settings: ME-180 (cervical carcinoma) SIE beta-lactamase reporter, IL-6 stimulated, 5 h; at 7.69 µM (top of the series) unless noted;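 further: ME-180 cervical cancer cells given 40 pM IL-6 alongside compound; SIE-controlled beta-lactamase reporter measured as 460/530 nm FRET emission ratio; on the % scale 0 is the no-effect control and ±100 the full control effect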
Procedure, shortened: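 IL-6/STAT signaling read in ME-180 cells via an SIE beta-lactamase reporter. Stimulus was 40 pM IL-6 (its AC50) for 5 hrs, so both activation and inhibition register.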

[5] = target: Glucocorticoid receptor (Homo sapiens) (UniProt P04150); test: GR-GFP Redistribution (AID 450;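 active means compounds whose dose series gives a full or clear partial fitted curve of increased nuclear translocation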; further: potency means the concentration at half of the fitted maximal effect); settings: U2OS GR-GFP nuclear translocation, laser cytometry, 2 h
[6] = target: Glucocorticoid receptor (Homo sapiens) (UniProt P04150); test: GR-EFC Redistribution (AID 451; calls by dose curve; further: potency means the concentration at half of the fitted maximal effect); settings: CHO-K1 GR-EFC translocation, beta-gal luminescence, 2 h
Procedure, shortened: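 CHO-K1 cells expressing nuclear EA and GR-ED fragments of b-gal; compounds titrated up to 46 uM final, 2 h at 37 C. GR nuclear translocation read as complemented b-gal luminescence after 1 h RT detection.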

[7] = target: Mitogen-activated protein kinase 10 (Mus musculus) (UniProt Q61831); test: JNK3 AlphaScreen Assay (AID 530); settings: JNK3 lysate, c-Jun phosphorylation; series mostly up to 11.4 µM;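 further: kinase came from lysate of stimulated human HepG2 cells; signal reports phosphorylation of biotinylated GST-cJun 1-79 at Ser73 with 10 µM ATP; on the % scale 0 is the no-effect control and ±100 the full control effect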
Procedure, shortened: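 qHTS format: compounds tested as titrations against IL-1beta/TNF-alpha-activated HepG2 lysate JNK3 with biotin-GST-cJun substrate and 10 uM ATP at room temperature. Loss of anti-phospho-cJun AlphaScreen signal indicates inhibition.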

[8] = target: 3',5'-cyclic-AMP phosphodiesterase 4B (Homo sapiens) (UniProt Q07343); test: qHTS Assay for Inhibitors of PDE-IV (AID 607; active means well fitted activation curve with a large enough effect in the main read-out, with a control signal flat, not every such curve was filed as active; further: % of control where 0% means no effect); settings: HEK293 ACTOne CNG channel cells, membrane potential fluorescence; series mostly up to 22.9 µM
Procedure, shortened: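 Live HEK293 cells with a modified cyclic nucleotide-gated (CNG) channel report intracellular cAMP via membrane-potential dye fluorescence (ex 535/em 590 nm). Endogenous PDE-IV was targeted. Compounds were tested at up to 22.9 uM final; RO 20-1724 100 uM served as control.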

[9] = target: ATP-dependent 6-phosphofructokinase (Trypanosoma brucei brucei) (UniProt O15648); test: qHTS Assay to Find Inhibitors of T. brucei phosphofructokinase: hit validation (AID 492961; active means well fitted curve in the direction sought with a large enough effect; an effect the other way counts as inactive or inconclusive); settings: T. brucei PFK, ADP-Glo luminescence; series mostly up to 51.4 µM
Procedure, shortened: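 Compounds titrated; %activity normalized to 0x and 1x enzyme controls, curve-fitted. Readout: ADP-Glo luminescence after 45 min room-temperature reaction of 1.25 nM PFK, 0.1 mM ATP, 0.5 mM F6P, pH 8.0.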

[10] = qHTS profiling for inhibitors of Plasmodium falciparum proliferation (AID 504749; active means well fitted curve in the direction sought with a large enough effect; an effect the other way counts as inactive or inconclusive;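 further: 0% = DMSO vehicle and full inhibition = artemisinin control; nearly all actives have a fitted effect of over 60% in size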); settings: P. falciparum in erythrocytes, SYBR Green DNA, 72 h, at 28.7 µM (top of the series)
Procedure, shortened: (§1)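 Readout was DNA-dye fluorescence from lysed cultures, ex 485/em 535 nm. Parasitized red cells had grown 72 h with compound; data scaled between 0.29 uM artemisinin and DMSO wells and corrected using vehicle-only plates.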

AS120 = test: as above; settings: P. falciparum in erythrocytes, SYBR Green DNA, 72 h; series mostly up to 28.7 µM
Procedure, shortened: as §1

ATS189 = test: as above; settings: P. falciparum in erythrocytes, SYBR Green DNA, 72 h; series mostly up to 28.7 µM
Procedure, shortened: as §1

W2 = test: as above; settings: P. falciparum in erythrocytes, SYBR Green DNA, 72 h; series mostly up to 28.7 µM
Procedure, shortened: as §1

[11] = target: Cytochrome P450 1A2 (Homo sapiens) (UniProt P05177); test: p450-cyp1a2 (AID 410; calls by dose curve; further: potency means the concentration at half of the fitted maximal effect;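 on activity change, negative = inhibition: -100% = full effect of reference inhibitor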); settings: recombinant CYP1A2, luciferin-ME demethylation, luminescence; series mostly up to 11.4 µM
Procedure, shortened: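 Inhibition was calculated relative to 57 uM furafylline (full inhibition). The reaction used human CYP1A2 at 20nM with Luciferin-ME at its Km, 100uM, driven by an NADPH-regenerating system for 60 min at room temperature.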

[12] = target: Cytochrome P450 2C19 (Homo sapiens) (UniProt P33261); test: qHTS Assay for Inhibitors and Substrates of Cytochrome P450 2C19 (AID 899; active means well fitted curve in the direction sought with a large enough effect; an effect the other way counts as inactive or inconclusive; further: potency means the concentration at half of the fitted maximal effect; nearly all actives have a fitted effect of over 60% in size); settings: recombinant CYP2C19, luciferin-H EGE luminescence; series mostly up to 11.4 µM
Procedure, shortened: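 5 nM human CYP2C19 with 10uM Luciferin-H EGE (at KM) in 50mM KPO4, compound preincubated 10 min at 37C, then NADPH regeneration for 60 min at 37C. Luciferin read by luminescence after detection reagent; normalized to 57uM ketoconazole as full inhibition.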

[13] = target: Cytochrome P450 3A4 (Homo sapiens) (UniProt P08684); test: qHTS Assay for Activators of Cytochrome P450 3A4 (AID 885; active means well fitted curve in the direction sought with a large enough effect; an effect the other way counts as inactive or inconclusive; further: nearly all actives have a fitted effect of over 65% in size); settings: recombinant CYP3A4, Luciferin-PPXE luminescence, 60 min; series mostly up to 11.4 µM
Procedure, shortened: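 Quantitative HTS format: compounds preincubated with 20nM human CYP3A4 and Luciferin-PPXE substrate at KM, reaction started by NADPH regeneration, stopped after 60 min, luciferase luminescence read 20 min later.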

[14] = target: Cytochrome P450 2D6 (Homo sapiens) (UniProt P10635); test: qHTS Assay for Inhibitors and Substrates of Cytochrome P450 2D6 (AID 891; active means well fitted curve in the direction sought with a large enough effect; an effect the other way counts as inactive or inconclusive; further: potency means the concentration at half of the fitted maximal effect; nearly all actives have a fitted effect of over 60% in size); settings: recombinant CYP2D6, luciferin-ME EGE luminescence; series mostly up to 11.4 µM
Procedure, shortened: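 Human CYP2D6 (5 nM) with 30 uM Luciferin-ME EGE (at Km) in 100 mM KPO4, compound preincubated 10 min, then NADPH regeneration system for 60 min at room temperature. Luciferin read by luminescence; normalized to 1.43 uM quinidine.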

Sequence of Glucocorticoid receptor (Homo sapiens) (P04150 whole entry, looked up, the tested form may be a part): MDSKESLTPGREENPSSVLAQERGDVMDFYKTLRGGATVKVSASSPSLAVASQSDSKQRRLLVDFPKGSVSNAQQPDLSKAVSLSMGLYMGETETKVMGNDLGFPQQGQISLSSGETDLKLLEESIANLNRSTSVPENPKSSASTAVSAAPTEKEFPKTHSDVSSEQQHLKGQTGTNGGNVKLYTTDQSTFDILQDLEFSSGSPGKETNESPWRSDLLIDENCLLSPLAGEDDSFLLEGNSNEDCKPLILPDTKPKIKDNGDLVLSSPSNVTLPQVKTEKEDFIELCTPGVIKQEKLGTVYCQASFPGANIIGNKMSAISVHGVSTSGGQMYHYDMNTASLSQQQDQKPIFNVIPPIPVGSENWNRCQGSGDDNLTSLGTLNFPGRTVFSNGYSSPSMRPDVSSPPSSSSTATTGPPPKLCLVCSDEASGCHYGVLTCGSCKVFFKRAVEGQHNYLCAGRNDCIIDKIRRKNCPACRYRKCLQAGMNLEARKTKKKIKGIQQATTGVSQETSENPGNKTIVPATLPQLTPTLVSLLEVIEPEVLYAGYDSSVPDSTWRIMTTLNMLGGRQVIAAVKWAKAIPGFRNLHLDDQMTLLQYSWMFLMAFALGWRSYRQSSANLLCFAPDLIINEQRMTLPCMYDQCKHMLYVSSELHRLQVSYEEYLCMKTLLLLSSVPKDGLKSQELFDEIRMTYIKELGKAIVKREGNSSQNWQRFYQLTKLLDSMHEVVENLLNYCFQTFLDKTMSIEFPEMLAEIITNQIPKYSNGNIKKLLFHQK
Sequence of 3',5'-cyclic-AMP phosphodiesterase 4B (Homo sapiens) (Q07343 whole entry, looked up): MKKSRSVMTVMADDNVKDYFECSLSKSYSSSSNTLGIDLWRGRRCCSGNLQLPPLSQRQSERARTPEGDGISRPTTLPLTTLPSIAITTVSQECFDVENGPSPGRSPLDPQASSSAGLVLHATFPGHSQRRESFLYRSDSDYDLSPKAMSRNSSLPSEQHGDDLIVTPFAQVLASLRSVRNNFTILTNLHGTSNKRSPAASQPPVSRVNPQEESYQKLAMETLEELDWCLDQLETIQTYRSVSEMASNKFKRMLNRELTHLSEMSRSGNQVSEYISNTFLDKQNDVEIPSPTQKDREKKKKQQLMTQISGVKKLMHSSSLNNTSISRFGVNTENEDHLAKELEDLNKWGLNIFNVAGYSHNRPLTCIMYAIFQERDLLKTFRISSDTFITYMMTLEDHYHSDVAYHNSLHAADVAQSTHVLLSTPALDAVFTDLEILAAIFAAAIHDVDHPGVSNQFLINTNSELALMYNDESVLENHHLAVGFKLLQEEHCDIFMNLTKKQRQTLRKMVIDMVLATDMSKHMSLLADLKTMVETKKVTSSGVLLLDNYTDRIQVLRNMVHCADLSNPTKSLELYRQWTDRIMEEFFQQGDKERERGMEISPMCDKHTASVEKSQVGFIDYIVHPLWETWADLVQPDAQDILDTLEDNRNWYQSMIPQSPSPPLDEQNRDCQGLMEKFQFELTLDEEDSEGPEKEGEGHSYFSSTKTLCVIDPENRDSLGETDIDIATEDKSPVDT
Sequence of Lysosomal acid glucosylceramidase (Homo sapiens) (P04062 whole entry, looked up): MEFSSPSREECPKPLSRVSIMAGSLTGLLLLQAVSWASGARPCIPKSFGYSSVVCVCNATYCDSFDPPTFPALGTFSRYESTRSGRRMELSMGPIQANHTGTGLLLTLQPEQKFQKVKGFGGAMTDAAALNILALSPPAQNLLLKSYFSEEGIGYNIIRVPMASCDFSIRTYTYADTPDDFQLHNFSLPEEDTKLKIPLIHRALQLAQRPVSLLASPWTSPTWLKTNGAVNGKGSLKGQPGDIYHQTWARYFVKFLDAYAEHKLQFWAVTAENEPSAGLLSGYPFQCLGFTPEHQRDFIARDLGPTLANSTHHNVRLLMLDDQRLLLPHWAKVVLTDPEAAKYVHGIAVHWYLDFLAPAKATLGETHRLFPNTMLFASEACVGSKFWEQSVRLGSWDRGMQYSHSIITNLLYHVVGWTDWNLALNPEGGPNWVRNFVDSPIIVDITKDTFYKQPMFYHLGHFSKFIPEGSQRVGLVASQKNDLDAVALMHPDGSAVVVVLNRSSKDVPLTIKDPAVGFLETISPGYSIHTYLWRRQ
Sequence of Cytochrome P450 3A4 (Homo sapiens) (P08684 whole entry, looked up): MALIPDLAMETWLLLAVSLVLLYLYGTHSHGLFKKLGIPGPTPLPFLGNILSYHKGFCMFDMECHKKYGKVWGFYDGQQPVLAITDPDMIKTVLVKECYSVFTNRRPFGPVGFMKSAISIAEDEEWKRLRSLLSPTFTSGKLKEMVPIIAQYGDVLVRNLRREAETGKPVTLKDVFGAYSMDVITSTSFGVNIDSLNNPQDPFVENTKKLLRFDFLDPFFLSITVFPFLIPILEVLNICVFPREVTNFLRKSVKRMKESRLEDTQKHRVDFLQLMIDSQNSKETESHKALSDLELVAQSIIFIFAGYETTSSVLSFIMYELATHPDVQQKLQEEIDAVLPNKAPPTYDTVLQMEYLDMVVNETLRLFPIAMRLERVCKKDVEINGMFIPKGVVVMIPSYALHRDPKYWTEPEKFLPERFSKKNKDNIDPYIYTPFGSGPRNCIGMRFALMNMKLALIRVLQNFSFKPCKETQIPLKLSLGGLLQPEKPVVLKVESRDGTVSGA
Sequence of Cytochrome P450 1A2 (Homo sapiens) (P05177 whole entry, looked up): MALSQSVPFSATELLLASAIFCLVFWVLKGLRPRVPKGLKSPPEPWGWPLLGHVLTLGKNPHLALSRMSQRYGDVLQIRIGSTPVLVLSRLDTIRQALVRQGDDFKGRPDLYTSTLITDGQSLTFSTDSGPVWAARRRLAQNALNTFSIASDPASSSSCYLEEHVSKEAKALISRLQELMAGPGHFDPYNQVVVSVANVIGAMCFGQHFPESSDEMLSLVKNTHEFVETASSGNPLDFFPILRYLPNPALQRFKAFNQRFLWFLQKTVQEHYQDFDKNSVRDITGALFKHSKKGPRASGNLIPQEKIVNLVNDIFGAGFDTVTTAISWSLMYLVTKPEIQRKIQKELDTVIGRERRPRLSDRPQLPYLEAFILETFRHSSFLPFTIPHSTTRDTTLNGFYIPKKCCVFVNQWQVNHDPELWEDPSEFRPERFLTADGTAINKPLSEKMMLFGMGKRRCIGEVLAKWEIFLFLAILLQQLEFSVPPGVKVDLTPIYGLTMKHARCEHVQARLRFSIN
Sequence of Cytochrome P450 2C19 (Homo sapiens) (P33261 whole entry, looked up): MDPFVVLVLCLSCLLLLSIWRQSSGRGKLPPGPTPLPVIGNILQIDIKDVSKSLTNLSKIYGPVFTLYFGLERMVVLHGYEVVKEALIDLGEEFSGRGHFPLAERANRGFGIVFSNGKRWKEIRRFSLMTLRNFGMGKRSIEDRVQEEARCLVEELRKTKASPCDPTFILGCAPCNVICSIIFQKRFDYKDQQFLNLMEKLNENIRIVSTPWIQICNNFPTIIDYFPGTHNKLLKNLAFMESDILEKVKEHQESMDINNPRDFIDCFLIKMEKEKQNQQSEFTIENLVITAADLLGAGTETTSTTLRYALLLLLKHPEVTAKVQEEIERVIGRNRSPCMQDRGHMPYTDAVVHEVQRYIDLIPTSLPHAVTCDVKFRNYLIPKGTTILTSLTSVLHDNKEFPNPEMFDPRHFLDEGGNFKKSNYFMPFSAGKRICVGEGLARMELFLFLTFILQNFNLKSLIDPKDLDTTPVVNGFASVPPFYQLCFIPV
Sequence of ATP-dependent 6-phosphofructokinase (Trypanosoma brucei brucei) (O15648 whole entry, looked up): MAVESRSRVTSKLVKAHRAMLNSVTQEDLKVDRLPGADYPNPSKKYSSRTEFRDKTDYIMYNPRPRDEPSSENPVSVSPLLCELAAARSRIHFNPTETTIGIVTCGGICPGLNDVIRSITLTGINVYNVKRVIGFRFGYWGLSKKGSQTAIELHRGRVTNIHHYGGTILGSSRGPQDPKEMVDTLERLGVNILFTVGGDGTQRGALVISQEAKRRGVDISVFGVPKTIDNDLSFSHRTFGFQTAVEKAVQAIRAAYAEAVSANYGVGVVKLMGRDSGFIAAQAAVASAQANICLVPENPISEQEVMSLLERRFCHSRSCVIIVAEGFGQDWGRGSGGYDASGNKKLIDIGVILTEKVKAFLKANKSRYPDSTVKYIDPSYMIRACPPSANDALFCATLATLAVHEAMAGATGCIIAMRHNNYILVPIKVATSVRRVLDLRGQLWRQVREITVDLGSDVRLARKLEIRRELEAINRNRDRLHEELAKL
Sequence of Cytochrome P450 2D6 (Homo sapiens) (P10635 whole entry, looked up): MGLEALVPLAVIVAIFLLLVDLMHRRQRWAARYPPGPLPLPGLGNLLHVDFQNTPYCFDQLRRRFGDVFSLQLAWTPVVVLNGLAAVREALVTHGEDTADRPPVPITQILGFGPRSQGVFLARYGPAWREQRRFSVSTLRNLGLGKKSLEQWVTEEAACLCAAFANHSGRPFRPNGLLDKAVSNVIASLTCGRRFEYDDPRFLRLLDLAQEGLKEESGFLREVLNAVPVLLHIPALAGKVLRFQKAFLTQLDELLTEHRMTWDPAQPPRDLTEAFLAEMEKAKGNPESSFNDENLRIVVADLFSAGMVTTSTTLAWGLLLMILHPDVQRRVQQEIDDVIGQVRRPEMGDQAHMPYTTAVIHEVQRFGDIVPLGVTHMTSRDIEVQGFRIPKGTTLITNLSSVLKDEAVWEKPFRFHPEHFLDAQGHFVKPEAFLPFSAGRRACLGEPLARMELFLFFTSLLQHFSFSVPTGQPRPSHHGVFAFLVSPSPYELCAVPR

CC1(C)S[C@@H]2[C@H](NC(=O)Cc3ccccc3)C(=O)N2[C@@H]1C(=O)O
inactive: Potency [1] > 11.4 µM | activity change, negative = inhibition [2] 11.5% | activity change, negative = inhibition [3] 4.82% | activity, negative = inhibition [4] -4.4% | Potency [5] > 46 µM | Potency [6] > 9.22 µM | Potency [7] | Potency [8] | outcome [9] | activity, negative = inhibition ([10]; parasite line A) 2.23% | activity, negative = inhibition ([10]; parasite line B) 9.91% | Potency (AS120) | Potency (ATS189) | Potency (W2)

COc1cc(O)c2c(O)c3c(c4c2c1[C@@]1(C4)C(C)=CCCC1(C)C)[C@H](O)[C@@]1(O)CC(=O)C(C(N)=O)=C(O)[C@]1(O)C3=O
active: Potency [11] 3.16 µM | Potency [12] 2.51 µM
inactive: Potency [1] > 11.4 µM | activity change, negative = inhibition [2] -27.8% | Potency [5] > 46 µM | Potency [6] > 9.22 µM | Potency [7] | Potency [8]

CN(/N=C\c1ccccc1O)c1ccc2ccccc2n1
inactive: Potency [1] > 11.4 µM | activity change, negative = inhibition [2] -2.44% | activity change, negative = inhibition [3] -9.81% | activity, negative = inhibition [4] 1.98% | Potency [5] > 46 µM | Potency [6] > 9.22 µM | Potency [7] | Potency [8]

NC(=O)C/C=C\CC(N)=O
inactive: Potency [1] > 11.4 µM | activity change, negative = inhibition [2] 1.15% | activity change, negative = inhibition [3] 10.3% | activity, negative = inhibition [4] -3.27% | Potency [5] > 46 µM | Potency [6] > 9.22 µM | Potency [7]

Nc1nc(SCc2ccccn2)c2ncn(C3CCCC3)c2n1
inactive: Potency [1] > 11.4 µM | activity change, negative = inhibition [2] -14.6% | activity change, negative = inhibition [3] 9.85% | activity, negative = inhibition [4] 4.58% | Potency [5] > 46 µM | Potency [6] > 9.22 µM | Potency [7]

CCOC(=O)c1c2c(n3ccccc13)C(=O)c1ccccc1C2=O
active: Potency [11] 0.1 µM
inactive: Potency [1] > 11.4 µM | activity change, negative = inhibition [2] 19.9% | Potency [5] > 46 µM | Potency [6] > 9.22 µM | Potency [13]

O=C(O)CCNCC(=O)O
inactive: Potency [1] > 11.4 µM | activity change, negative = inhibition [2] 2.01% | activity change, negative = inhibition [3] 0.769% | activity, negative = inhibition [4] -2.35% | Potency [5] > 46 µM | Potency [6] > 9.22 µM | Potency [7]

NNC(=O)[C@@H](O)[C@H](O)C(=O)NN
inactive: Potency [1] > 11.4 µM | activity change, negative = inhibition [2] -1.69% | activity change, negative = inhibition [3] 10.2% | activity, negative = inhibition [4] -2.25% | Potency [5] > 46 µM | Potency [6] > 9.22 µM | Potency [7]

O=[N+]([O-])c1cccc(/C=N\Nc2ccc3ccccc3n2)c1O
active: Potency [11] 0.794 µM | Potency [14] 3.16 µM
inactive: Potency [1] > 11.4 µM | activity change, negative = inhibition [2] -13.9% | Potency [5] > 46 µM | Potency [6] > 9.22 µM | Potency [7] | Potency [8] | Potency [13]

O=C(O)Cc1[nH]cnc1C(=O)O
inactive: Potency [1] > 11.4 µM | activity change, negative = inhibition [2] -11% | activity change, negative = inhibition [3] 7.88% | activity, negative = inhibition [4] -3.92% | Potency [5] > 46 µM | Potency [6] > 9.22 µM

NC(N)=NC[C@H](N)C(=O)O
inactive: Potency [1] > 11.4 µM | activity change, negative = inhibition [2] 1.65% | activity change, negative = inhibition [3] 10.9% | activity, negative = inhibition [4] 0.308% | Potency [5] > 46 µM | Potency [6] > 9.22 µM | Potency [7] | Potency [8]

COc1ccc(-c2nc3cnc(OC)nc3n(Cc3cccs3)c2=O)cc1
inactive: Potency [1] > 11.4 µM | activity change, negative = inhibition [2] 20.7% | activity change, negative = inhibition [3] 8.9% | activity, negative = inhibition [4] 14.3% | Potency [5] > 9.22 µM | Potency [6] > 46 µM | Potency [7]

CSc1cccc(NC(=O)OC2CCCCCCCCCCC2)c1
active: Potency [11] 5.01 µM
inactive: Potency [1] > 11.4 µM | activity change, negative = inhibition [2] 8.21% | Potency [5] > 46 µM | Potency [6] > 9.22 µM | Potency [7] | Potency [8] | Potency [13]

O=[N+]([O-])c1ccc([C@@H](Nc2ccccc2)c2ccc3cccnc3c2O)cc1
active: Potency [12] 3.98 µM
inactive: Potency [1] > 11.4 µM | activity change, negative = inhibition [2] -13.7% | activity change, negative = inhibition [11] -21.3% [at 2.29 µM] | Potency [5] > 46 µM | Potency [6] > 9.22 µM | Potency [7] | Potency [8]

C[C@H](CCC(=O)O)[C@H]1CC[C@@H]2[C@H]3[C@@H](C[C@@H](O)[C@]21C)[C@]1(C)CC[C@H](O)C[C@@H]1C[C@@H]3O
inactive: Potency [1] > 11.4 µM | activity change, negative = inhibition [2] 1.25% | activity change, negative = inhibition [3] 14.6% | activity, negative = inhibition [4] 13% | Potency [5] > 46 µM | Potency [6] > 9.22 µM | Potency [7] | Potency [8] | outcome [9] | activity, negative = inhibition ([10]; parasite line A) -6.11% | activity, negative = inhibition ([10]; parasite line B) -10.8% | Potency (AS120) | Potency (ATS189) | Potency (W2)
